Among the test systems are DU-145 prostate; K-562 leukemia; MALME-3M melanoma; MDA-MB-231 breast; RXF 393 renal; SF-268 CNS; SF-539 CNS; UACC-257 melanoma; M14 melanoma; HCT-15 colon; HT29 colon; SNB-75 CNS; SNB-19 CNS; U251 CNS; PC-3 prostate; SK-MEL-5 melanoma; UACC-62 melanoma; LOX IMVI melanoma; SK-MEL-28 melanoma.
Holding throughout (assay): NCI-60 one-dose screen, 48 h (100 = growth as untreated, 0 = no growth, -100 = all killed)
What all share (conditions): 10 µM unless noted

This is part of a sample that, as a whole, favours compounds with a hit. Of some 83,000 tested, about 20% had one in any assay.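 Values shown are percent growth following 48 h exposure of cells in 96-well plates to a single concentration of compound; below 10 was considered active.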 A number with no mark means an inactive call. Activity calls are given as the source filed them.

Turning to `C#CC[C@@H]1C[C@]2(C)[C@H]3CC[C@@H]4[C@H]5C(C(=C)C)CC[C@]5(C(=O)NCCCCCCCCN)CC[C@@]4(C)[C@]3(C)CC[C@H]2C(C)(C)[C@H]1OC(C)=O` (some centres undefined), the growth is 75.3% with DU-145 prostate; -41.8% (active) with K-562 leukemia; 111% with MALME-3M melanoma; 67.9% in the assay with MDA-MB-231 breast; 71.5% in the assay with RXF 393 renal; 91.2% with SF-268 CNS. Besides, the growth is 88.3% in the assay on SF-539 CNS; 119% in the assay on UACC-257 melanoma; 102% in the assay on M14 melanoma; 67.5% with HCT-15 colon; 30.5% with HT29 colon; 80.3% with SNB-75 CNS. The growth in the assay with SNB-19 CNS is 92.1%; in the assay with U251 CNS, 71.1%; in the assay with PC-3 prostate it was 55.3%; with SK-MEL-5 melanoma it was 98%; with UACC-62 melanoma it was 108%; in the assay with LOX IMVI melanoma, 55%. The growth in the assay with SK-MEL-28 melanoma is 113%.

Take `CC1=C(C(=O)Nc2ccc(F)cc2)C(c2ccccc2)C2=C(CC(C)(C)CC2=O)N1` (centres undefined): the growth in the assay on DU-145 prostate is 95.2%; with K-562 leukemia it was 56%; in the assay with MALME-3M melanoma it was 89.8%; in the assay with MDA-MB-231 breast it was 70%; with RXF 393 renal it was 96.4%; with SF-268 CNS it was 82.6%. Besides, the growth in the assay on SF-539 CNS is 79.5%; in the assay on UACC-257 melanoma, 83.6%; with M14 melanoma it was 82.6%; in the assay on HCT-15 colon, 77.8%; in the assay on HT29 colon it was 96.3%; in the assay with SNB-75 CNS, 65.8%. For the same compound, the growth in the assay on U251 CNS was 69.8%; in the assay with PC-3 prostate it was 54.6%; with SK-MEL-5 melanoma it was 38.2%; in the assay on UACC-62 melanoma, 55.6%; in the assay with LOX IMVI melanoma, 79%; in the assay with SK-MEL-28 melanoma, 68%.

As to `Cc1cc(C)cc(CCCCCCCCCCCCCCCCCC(=O)O)c1`, the growth with DU-145 prostate is 108%; with K-562 leukemia it was 115%; in the assay on MALME-3M melanoma, 108%; in the assay on MDA-MB-231 breast, 120%; in the assay with RXF 393 renal, 107%; in the assay on SF-268 CNS, 103%. The growth in the assay on SF-539 CNS was 106%; with UACC-257 melanoma, 106%; with M14 melanoma, 98%; with HCT-15 colon, 102%; in the assay with HT29 colon, 110%; in the assay with SNB-75 CNS, 97.2%. The growth with SNB-19 CNS was 115%; in the assay on U251 CNS, 110%; in the assay on PC-3 prostate, 106%; in the assay with SK-MEL-5 melanoma it was 102%; in the assay on UACC-62 melanoma, 106%; in the assay with LOX IMVI melanoma, 104%. Further, the growth with SK-MEL-28 melanoma is 119%.

As to `COc1ccc(-c2nsc3c2NC(=O)CC3c2ccc3c(c2)OCO3)cc1` (centres undefined), the growth with DU-145 prostate is 14.8%; with K-562 leukemia, 0.385% (active); in the assay with MALME-3M melanoma, -1.91% (active); in the assay on MDA-MB-231 breast, 36%; in the assay on RXF 393 renal it was 11.3%; with SF-268 CNS, 42.8%. The growth was -9% (active) in the assay with SF-539 CNS; 60.2% in the assay on UACC-257 melanoma; 18.2% with M14 melanoma; 29.4% in the assay on HCT-15 colon; 3.39% (active) in the assay on HT29 colon; 7.61% (active) in the assay on SNB-75 CNS. The growth in the assay with SNB-19 CNS was 57.5%; in the assay with U251 CNS it was 12.2%; in the assay with PC-3 prostate it was 3.81% (active); with UACC-62 melanoma, 42.7%; in the assay on LOX IMVI melanoma it was 37.9%; with SK-MEL-28 melanoma, 56.5%.

Turning to `C=CCn1c(SCC(=O)Nc2ccc(C(=O)/C=C/c3ccc(Cl)cc3)cc2)nnc1-c1ccc(Cl)cc1`, the growth in the assay with DU-145 prostate was 100%; in the assay on K-562 leukemia, 72.5%; with MALME-3M melanoma, 93.2%; in the assay on MDA-MB-231 breast, 86.4%; in the assay with RXF 393 renal it was 99.9%; in the assay with SF-268 CNS, 82.7%. In addition, the growth in the assay on SF-539 CNS is 99.2%; in the assay with UACC-257 melanoma it was 99%; in the assay with M14 melanoma, 95.5%; with HCT-15 colon, 77.2%; with HT29 colon it was 92.8%; in the assay on SNB-75 CNS, 73.8%. The growth was 91.1% with SNB-19 CNS; 79.7% in the assay with U251 CNS; 69.9% in the assay on PC-3 prostate; 90.6% in the assay with SK-MEL-5 melanoma; 71.2% in the assay with UACC-62 melanoma; 89.9% in the assay with LOX IMVI melanoma. In addition, the growth in the assay on SK-MEL-28 melanoma is 104%.

For the compound `O=C(NNC(=S)Nc1ccccc1)c1ccc(Nc2ncnc3c2cnn3-c2cccc(Br)c2)cc1`, the growth with DU-145 prostate was 107%; in the assay with K-562 leukemia it was 112%; in the assay with MALME-3M melanoma, 101%; with MDA-MB-231 breast it was 110%; in the assay on RXF 393 renal, 99.6%; in the assay with SF-268 CNS it was 95.4%. In addition, the growth in the assay on SF-539 CNS is 98.5%; in the assay with UACC-257 melanoma, 114%; in the assay with M14 melanoma it was 100%; in the assay on HCT-15 colon, 110%; in the assay with HT29 colon, 105%; with SNB-75 CNS it was 80%. Besides, the growth with SNB-19 CNS was 101%; with U251 CNS, 114%; in the assay with PC-3 prostate it was 93.5%; in the assay with SK-MEL-5 melanoma, 100%; with UACC-62 melanoma, 94.6%; in the assay on LOX IMVI melanoma, 97.3%. Further, in the assay on SK-MEL-28 melanoma, the growth was 110%.

As to `CCCCCCCCNC(C)C(O)c1ccc(SC(C)C)cc1` (centres undefined), the growth was -25.5% (active) in the assay on DU-145 prostate; -59.8% (active) in the assay with K-562 leukemia; -78% (active) in the assay on MALME-3M melanoma; 89.7% in the assay on MDA-MB-231 breast; 37.5% in the assay with RXF 393 renal; 34.9% in the assay with SF-268 CNS. Moreover, the growth in the assay with SF-539 CNS is 26.8%; with UACC-257 melanoma, 56%; in the assay on M14 melanoma it was -17.4% (active); in the assay on HCT-15 colon it was 14.8%; in the assay with HT29 colon, -45.4% (active); in the assay with SNB-75 CNS, 74.8%. In addition, the growth with SNB-19 CNS is 75.9%; in the assay with U251 CNS it was 42.5%; in the assay with PC-3 prostate, 7.49% (active); in the assay on UACC-62 melanoma it was 92.7%; with LOX IMVI melanoma it was -95.5% (active); with SK-MEL-28 melanoma, 74.3%.

Take `O=C(CS)OCC(COC(=O)CS)(COC(=O)CS)COC(=O)CS`: the growth in the assay with DU-145 prostate is 95.3%; in the assay with K-562 leukemia, 34.3%; with MALME-3M melanoma, 89.6%; in the assay with MDA-MB-231 breast it was 104%; in the assay with RXF 393 renal it was 98.8%; with SF-268 CNS it was 82.7%. The growth in the assay on SF-539 CNS is 98.4%; with UACC-257 melanoma it was 59.3%; in the assay on M14 melanoma, 18.1%; in the assay with HCT-15 colon it was 85%; in the assay on HT29 colon, 98.9%; in the assay with SNB-75 CNS, 74.5%. Moreover, the growth with SNB-19 CNS is 119%; in the assay on U251 CNS, 103%; in the assay on PC-3 prostate it was 83.4%; in the assay with SK-MEL-5 melanoma, 102%; in the assay on UACC-62 melanoma, 67.9%; with LOX IMVI melanoma it was 70.5%. For the same compound, the growth in the assay on SK-MEL-28 melanoma was 90.1%.

(Values after PubChem BioAssay (NCI).)
